Assay outcomes (PubChem)
The list is not random: actives were taken first. Their share in the collection is about 3.8%.
S2 tox = viability counter-screen for ATXN expression inhibitors. S2 cells (HEK-293 line with an ATXN2-luciferase reporter) viability, CellTiter-Fluor protease fluorescence, 24 h. Potency, µM (titrated, usually from 56.7 µM), most hits filed as cytotoxic. 400,000 compounds, 0.49% hits; also: nearly all actives have a fitted effect of over 40% in size
HepG2 viability = counter-screen for TGF-b inhibitors: cytotoxicity in HepG2 cells; 410,000 compounds, 0.76% hits; HepG2 CAGA-GFP viability, ATP luminescence, 18 h; Potency, µM (highest dose often 46.1 µM), for the others: at the top dose activity change, negative = cytotoxicity, actives largely listed as cytotoxic; AID 588856
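CellTiter-Glo luminescence gave cytotoxicity after 18 hours at 37 degrees C. The cells were HepG2 CAGA-GFP in 1% FBS DMEM, stimulated with 500 pg/mL TGF-beta after compound addition. %Activity was normalised to no-cell wells (complete cell-killing) and DMSO (no toxicity), and curves were fitted and classified.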
Nrf2 inh = Nrf2 pathway inhibition. A549 ARE-Fluc reporter, luciferase luminescence, 18-24 h. Potency, µM (doses to about 46 µM), inactives show at the top dose activity change, negative = inhibition, hits mostly inhibitors. 360,000 compounds, 2.1% hits. AID 504444; also: % is scaled to controls: 0 for no effect and ±100 for the full control effect; nearly all actives have a fitted effect of over 60% in size
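A549 ARE_Fluc cells (5000/well, 5% FBS OPTI-MEM) pre-incubated 2 h, then treated with compounds 18-24 h at 37C/5% CO2 in concentration-response. CellTiter-Fluor viability read first; BugLite luciferase luminescence after 15 min at room temperature gives Nrf2 activity.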
TGFb inhibitor = blocks TGF-b signaling; HepG2 CAGA-GFP TGF-b/SMAD3 reporter, GFP fluorescence, 18 h; TGF-beta stimulated, 500 pg/mL final; Potency, µM (titrated, usually from 46.1 µM), inactives show at the top dose activity, negative = inhibition, usual class: inhibitors; 410,000 compounds, 1.2% hits; AID 588855; also: % is scaled to controls: 0 for no effect and ±100 for the full control effect; nearly all actives have a fitted effect of over 65% in size
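Read-out: total well GFP (ex488/em500-530) summed from mean per-cell fluorescence. Cells: HEPG2 CAGA-GFP, 1% FBS DMEM, 18 h at 37 degrees C with 500 pg/mL final TGF-beta. Unstimulated wells served as the full-inhibition control; stimulated DMSO wells = 0%.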
A549 tox = A549 cytotoxicity, counter-screen for Nrf2 inhibitors; Potency, µM (titrated, usually from 46 µM), without a hit: top-dose activity change, negative = cytotoxicity, hits mostly inhibitors; 390,000 compounds, 0.16% hits; A549 ARE-Fluc cells, CellTiter-Fluor viability, 18-24 h; AID 504648; also: % is scaled to controls: 0 for no effect and ±100 for the full control effect
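A549 ARE_Fluc cells in 5% FBS OPTI-MEM were exposed to compounds in concentration-response for 18-24 h at 37 deg C. Viability was read by CellTiter-Fluor fluorescence (Ex 405/Em 525) after 30 min, before the luciferase read.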
ATXN2 expr inh = ATXN2 expression inhibition | HEK-293 ATXN2-luciferase reporter, luminescence, 24 h | AID 1745845 | Potency, µM (doses to about 57 µM), for inactives: at the highest dose activity change, negative = inhibition, usual class: inhibitors | 360,000 compounds, 0.72% hits; also: % is scaled to controls: 0 for no effect and ±100 for the full control effect; nearly all actives have a fitted effect of over 55% in size
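qHTS (up to 57 uM final) was run with 24 h compound exposure of reporter cells at 37 °C. Each well was multiplexed: SteadyGlo luminescence measured ATXN2-luciferase expression after a fluorogenic Gly-Phe-AFC viability readout (25 uM final).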
* = called active by the depositor; i = inactive; ? = inconclusive; · = not tested or not shown; ! = not confirmed by another sample; [ ] = dose if it differs, or a comment. Calls follow the shape of the dose curve; as a rule, active = well fitted curve in the direction sought with a large enough effect; inconclusive = small, poorly fitted or top-dose-only effect, or another doubt; inactive = no such curve, though single readings can be large; an effect the other way counts as inactive or inconclusive. Potency is read from the fitted curve at half-maximal effect.

SMILES	S2 tox	HepG2 viability	Nrf2 inh	TGFb inhibitor	A549 tox	ATXN2 expr inh
COC(=O)c1cc(NC(=O)Cn2nc(-c3ccc(C)c(C)c3)ccc2=O)cc(C(=O)OC)c1	i	0%	-9%	2%	-2%	-4%
CC(=NNC(=S)N1CCN(C2CCCCCC2)CC1)c1ccccn1	1.2µM*	-79%	18%	?	?	-82%
CCC(C(=O)N1CCN(c2cc(Cl)ccc2C)CC1)n1nc(C)n2c(cc3occc32)c1=O (stereo unspecified)	?	-29%	?	?	-16%	?
NC(CCc1ccccc1)c1csc(NC(=O)Nc2cccc(C(F)(F)F)c2)n1 (stereo unspecified)	·	11µM*	·	?	·	?
O=S(Cc1cc(Oc2ccccc2)nc(-c2ccccc2)n1)c1ccccc1 (stereo unspecified)	i	-14%	10µM*	-16%	-11%	-11%
CC(C)(C)c1ccc(-c2nnc(SCCC#N)n2C2CCCC2)cc1	i	-15%	21µM*	?	?	-29%
CCOCN(C(=O)Cn1c(COC)nc2ccccc21)c1c(C)cccc1CC	?	-30%	0%	-22%	-8%	1%
Cn1c(=NC(=O)CCl)sc2ccccc21	32µM*	11µM*	?	?	-8%	?
Cc1ccc(NC(=O)c2ccccc2)cc1	i	-14%	?	-3%	-1%	-14%
COc1ccc(C2N(Cc3ccccc3)CC(=O)N2/N=C(\C)c2ccccc2)cc1 (stereo unspecified)	i	-9%	26%	-4%	13%	9%
O=c1ccc2ccccc2c2ccccc12	?	-61%	·	13µM*	·	5µM*
CCCN(C(=O)c1c(C)oc2ncn(CC(C)C)c(=O)c12)c1ccccc1C	i	-21%	17%	-23%	-4%	4%
Cc1cccc(CCNC(=O)c2nc(-c3ccc(Cl)cc3)n3c2CCCCC3)c1	?	2%	?	?	-15%	-39%
Oc1ccc(NCc2ccccc2OCc2ccccc2)cc1	·	11µM*!	0%	8.9µM*	-13%	?
CCCCN(CC)C(=O)CSc1nc2ccccc2c(=O)n1Cc1ccco1	i	11%	·	2%	-11%	-14%
Cc1ccc(C(=O)Nc2ccc3oc(-c4ccccc4C)nc3c2)cc1	?	-24%	6.5µM*	2%	-13%	-11%
COc1cccc(/C=N/NC(=O)C(=O)N/N=C/c2cccc(OC)c2O)c1O	i	-19%	-14%	-8%	-10%	0%
CC(/C=C/c1ccc(N(C)C)cc1)=N\N=C1\NC(=O)CC(C(=O)Nc2ccccc2)S1 (stereo unspecified)	i	2%	-22%	16µM*	-28%	4%
Cc1ccc(-n2c(Cc3cccs3)nnc2SCC(=O)Nc2ccc(F)c(F)c2)cc1	i	-23%	23µM*	-36%	-14%	-10%
NC(=O)c1ccccc1NC(=O)NC1CCCCC1	i	-23%	11%	0%	2%	10%
Cc1nc2c(OCc3ccc(C(F)(F)F)cc3)cccn2c1N(C)Cc1cccs1	32µM*	-101%	·	?	·	?
Cc1ccccc1OCC(=O)Nc1ccc(N2CCN(C)CC2)c(Cl)c1	i	-18%	?	-13%	-13%	4%
CC(C)(C)C(=O)Nc1ccc(NC(=O)c2ccco2)nc1	i	-10%	2.1µM*	14%	-2%	0.89µM*
C[C@H](O)[C@@H]1CN2CCc3c([nH]c4ccc(-c5ccc6c(c5)OCO6)cc34)[C@@H]2C[C@@H]1N(C)C(=O)Nc1ccc(F)cc1	32µM*	13µM*	·	?	·	?
CCCN(C(=O)Cn1nc(Cc2ccncc2)c2ccccc2c1=O)c1ccccc1C	·	-32%	?	?	14%	·
SMILES	S2 tox	HepG2 viability	Nrf2 inh	TGFb inhibitor	A549 tox	ATXN2 expr inh
Cc1cccc(Cn2nc(-n3cccc3)c3c(C)cc(C)nc32)c1	i	-56%	-10%	?	-2%	-12%
COc1cc2nc(C3CCC3)nc(N3CCN(c4ccccc4OC)CC3)c2cc1OC	?	-130%	18µM*	?	?	-19%
Cc1cccc(Cn2cc(/C=C/[N+](=O)[O-])c3ccccc32)c1	?	-61%	16µM*	7.9µM*	·	-77%
CCc1cccc(C)c1NC(=O)CSc1nnc(-c2cc3cc(Br)ccc3o2)n1CC	i	-18%	16µM*	-15%	?	-33%
C[C@@H]1CN([C@H](C)CO)C(=O)CCCn2cc(nn2)CO[C@H]1CN(C)S(=O)(=O)c1ccc2ccccc2c1	i	-11%	·	9%	·	3%
CC(=O)Nc1cccc(S(=O)(=O)Nc2ccc(C)c(C)c2)c1	·	·	?	·	-1%	·
CN(Cc1cccc(F)c1)C(=O)c1ccc(NS(=O)(=O)c2ccc3[nH]c(=O)[nH]c3c2)cc1	i	0.28µM*	3%	-16%	6%	-15%
COc1cc(/C=C2\SC(=S)N(NC(=O)c3ccncc3)C2=O)ccc1O	?	0%	?	22%	21µM*	5%
COc1ccc(CNC(=O)CN2C(=O)NC(Cc3ccccc3)(c3ccccc3)C2=O)cc1OC (stereo unspecified)	i	-4%	2%	-14%	1%	11%
Fc1cc(F)c2nc(N3CCCC3)sc2c1	i	0%	?	-1%	4%	·
CCn1c(Cl)c(C=O)s/c1=N\S(=O)(=O)c1ccccc1	14µM*	8.9µM*	?	3.5µM*	?	13µM*
COc1cc(=O)n2c(c1C(=O)NCc1ccco1)CCN(Cc1cccc(Cl)c1)CC2	i	·	·	·	·	·
CCOc1cc(/C=C2/C(=O)ON=C2C)ccc1OCc1ccccc1F	?	16µM*	4.1µM*	?	?	?
Cc1cc(C)cc(OCC(=O)NNC(=O)c2ccccn2)c1	?	-10%	10µM*	?	-25%	·
